PubChem BioAssay (NCI)
The panel holds about 83,000 compounds, 20% with a hit somewhere; the sample as a whole holds those more often.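 Cells were grown in 96-well plates and exposed to the test compound at a single concentration for 48 hours; results are reported as percent growth, with values below 10 considered active.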 The source made the active and inactive calls.

Key:
Experiment in all cases: NCI-60 one-dose screen, 48 h (100 = growth as untreated, 0 = no growth, -100 = all killed)
Conditions in all cases: 10 µM
[1] = system: NCI-H23 lung
[2] = system: NCI-H226 lung
[3] = system: NCI-H322M lung
[4] = system: HOP-62 NSCLC
[5] = system: NCI-H460 lung
[6] = system: HOP-92 NSCLC
[7] = system: NCI-H522 lung
[8] = system: A549/ATCC NSCLC
[9] = system: 786-0 renal
[10] = system: COLO 205 colon
[11] = system: DU-145 prostate
[12] = system: K-562 leukemia
[13] = system: MALME-3M melanoma
[14] = system: MDA-MB-231 breast
[15] = system: RXF 393 renal
[16] = system: SF-268 CNS
[17] = system: SF-295 CNS
[18] = system: SF-539 CNS
[19] = system: UACC-257 melanoma
[20] = system: M14 melanoma

Measured: growth

Cc1nc2scc(-c3ccc(Cl)cc3)n2c(=O)c1CCN1CCOCC1
inactive: [1] 101% | [2] 94.6% | [3] 89.7% | [4] 89% | [5] 107% | [6] 81.6% | [7] 86.8% | [8] 99.6% | [9] 98.8% | [10] 99.9% | [11] 115% | [12] 80.6% | [13] 100% | [14] 78.3% | [15] 118% | [16] 102% | [17] 70.7% | [18] 100% | [19] 108% | [20] 97.8%

CCc1c(C)[nH]c(=O)c(C(N)=O)c1C#N
inactive: [1] 107% | [2] 117% | [3] 104% | [4] 96.7% | [5] 106% | [6] 109% | [7] 80.5% | [8] 89.4% | [9] 96.2% | [10] 110% | [11] 115% | [12] 114% | [13] 103% | [14] 102% | [15] 108% | [16] 105% | [17] 98.1% | [18] 92.9% | [19] 92.5% | [20] 97.5%

CCOC(=O)c1sc(Nc2ncccn2)nc1-c1ccccn1
inactive: [1] 84.4% | [2] 92.8% | [3] 85% | [4] 92% | [5] 66.9% | [6] 97.5% | [7] 85.7% | [8] 84.3% | [9] 97.9% | [10] 98.3% | [11] 92.3% | [12] 108% | [13] 107% | [14] 86.7% | [15] 104% | [16] 80.6% | [17] 84.2% | [18] 99.3% | [19] 100% | [20] 81.9%

COc1ccc(-c2cc(=O)n(-c3nc4ccccc4[nH]3)[nH]2)cc1OC
active: [15] 3.51% | [17] -12.8%
inactive: [1] 80.4% | [2] 85.1% | [3] 66.6% | [4] 71.6% | [5] 41.4% | [6] 17.4% | [7] 49.2% | [8] 59% | [9] 83% | [10] 113% | [11] 83% | [12] 26.5% | [13] 67.2% | [14] 94.5% | [16] 72.3% | [18] 71.3% | [19] 89.2% | [20] 54.5%

COc1ccc(-c2csc(NC(=O)CO[N+](=O)[O-])n2)cc1
active: [7] -39.7%
inactive: [1] 93.4% | [2] 102% | [3] 96.1% | [4] 101% | [5] 94.1% | [6] 118% | [8] 84.9% | [9] 113% | [10] 89.1% | [11] 106% | [12] 96.8% | [13] 102% | [14] 102% | [15] 125% | [16] 99.5% | [17] 101% | [18] 98.7% | [19] 63% | [20] 102%

COCc1cc2c(cc1Br)OCO2
inactive: [1] 96.7% | [2] 95.5% | [3] 96.5% | [4] 87.3% | [5] 106% | [6] 102% | [7] 88.6% | [8] 88.4% | [9] 102% | [10] 102% | [11] 112% | [12] 107% | [13] 98.6% | [14] 110% | [15] 107% | [16] 100% | [17] 99.1% | [18] 95.5% | [19] 101% | [20] 100%

O=C(O)CN1C(=O)C=CC1=O
inactive: [1] 106% | [2] 108% | [3] 90.9% | [4] 107% | [5] 107% | [6] 111% | [7] 103% | [8] 108% | [9] 103% | [10] 94.8% | [11] 104% | [12] 96.4% | [13] 97.7% | [14] 107% | [15] 98.9% | [16] 94.4% | [17] 103% | [18] 96.2% | [19] 115% | [20] 106%

C/C(=N\NC(=S)N1CCCC1)c1ccccn1
inactive: [1] 17% | [6] 48.5% | [9] 20% | [11] 16.7% | [14] 27.9% | [15] 21.5%
active: [2] -7.28% | [3] 6.18% | [4] 10% | [5] 1.6% | [7] 5.12% | [8] 0.905% | [10] 5.14% | [12] 7.97% | [13] -8.16% | [16] 9.48% | [17] -6.83% | [18] 4.96% | [19] -32.4% | [20] 6.19%

COc1cc(CSc2nc3ccc(C)cc3c(=O)n2Cc2ccccc2)cc(OC)c1OC
inactive: [1] 21.3% | [2] 47.3% | [3] 46.2% | [4] 40.5% | [5] 17.7% | [6] 56.6% | [8] 40% | [9] 46.8% | [12] 13.8% | [13] 30.1% | [14] 44.4% | [16] 51.5% | [17] 31% | [19] 47.4% | [20] 35.6%
active: [7] -14.5% | [10] -18.7% | [11] 9.78% | [15] -16.9% | [18] -16.4%

COc1ccc(C(C)=O)cc1N1C(=O)C2C(C1=O)C1(c3ccccc3)C(=O)C2(c2ccccc2)C(c2ccc(C)cc2)=C1c1ccc(C)cc1 (centres undefined)
inactive: [1] 42.8% | [2] 32.9% | [3] 27.6% | [4] 33.4% | [6] 49.6% | [7] 21.2% | [9] 22.1% | [10] 23.4% | [11] 19.1% | [12] 11.7% | [13] 17% | [14] 12.3% | [16] 13.8% | [18] 11.4% | [19] 16.2%
active: [5] 4.54% | [8] 6.68% | [15] -4.28% | [17] 1.18% | [20] -28.1%

O=C(Nc1cccc(Cl)c1)Nc1cc2ncncc2cc1OCc1cccc(F)c1
inactive: [1] 20.6% | [2] 37.1% | [3] 15.5% | [9] 39% | [11] 18.9% | [13] 10.8% | [14] 27.2% | [15] 31.5% | [16] 26.6% | [18] 36%
active: [4] -4.3% | [5] 4.36% | [6] -4.78% | [7] -8.47% | [8] 2.26% | [10] -69.6% | [12] 8.22% | [17] 7.22% | [19] -34.2% | [20] -18.2%

CCN(Cc1ccccc1)C1CCN(Cc2cc(Br)ccc2O)CC1
inactive: [1] 41.3% | [2] 63.4% | [3] 88.8% | [4] 58.1% | [5] 49.6% | [7] 61% | [8] 58.9% | [9] 62.7% | [11] 67.4% | [12] 11.6% | [13] 42.7% | [14] 26.3% | [15] 48.7% | [16] 65.9% | [17] 63.8% | [18] 74.8% | [19] 46.1% | [20] 46.6%
active: [6] 5.9% | [10] -20.6%

COc1ccc(C(=O)c2sc3nc(-c4cccs4)ccc3c2N)cc1OC
inactive: [1] 74.3% | [2] 73% | [3] 85% | [4] 70.6% | [5] 36.1% | [7] 24% | [8] 35.8% | [9] 70.7% | [10] 40.9% | [11] 81% | [12] 13% | [13] 58.9% | [14] 43.8% | [15] 66.9% | [16] 62.8% | [17] 51.3% | [18] 54.6% | [19] 76.3% | [20] 42.1%
active: [6] -0.708%

COc1ccc(C(=O)/C=C/c2cc(-c3ccc4c(c3)OCO4)n[nH]2)cc1OC
inactive: [1] 61.6% | [2] 39.6% | [3] 36.3% | [4] 51.1% | [5] 15.7% | [6] 55.7% | [7] 19.4% | [8] 37.9% | [9] 71.7% | [10] 56.1% | [11] 39.7% | [12] 23.8% | [13] 94.4% | [14] 58.3% | [15] 38.6% | [16] 45.4% | [17] 53.4% | [18] 42.2% | [19] 109% | [20] 91.6%

CC(CNC(Cc1ccccc1)c1ccccc1)NC(Cc1ccccc1)c1ccccc1 (centres undefined)
inactive: [1] 30.3% | [2] 34.8% | [3] 77.7% | [4] 39.9% | [8] 46.8% | [9] 50.2% | [11] 21.4% | [13] 45% | [14] 17.4% | [15] 43.7% | [16] 53.5% | [17] 61.2% | [18] 52.7% | [19] 76.9% | [20] 30.4%
active: [5] 8.03% | [6] -0.172% | [7] 9.37% | [10] 9.3% | [12] 8.06%

C(=C\c1nc2ccccc2s1)/c1ccc(N2CCOCC2)s1
inactive: [1] 78% | [2] 89.4% | [3] 79.7% | [4] 118% | [5] 80.7% | [6] 93% | [7] 64.2% | [8] 83.3% | [9] 82.5% | [10] 94.8% | [11] 92.4% | [12] 31.8% | [13] 103% | [14] 75.5% | [16] 98.2% | [17] 69% | [18] 81.1% | [19] 90.2% | [20] 36.6%
